Source: PubChem (Buhrlage Lab, Dana-Farber Cancer Institute and Novartis Institutes for BioMedical Research (Cambridge, Mass))
Hits are enriched below; roughly 9.6% of the tested compounds scored in any of these assays.
USP30 inh – inhibitors of human USP30 deubiquitinase. Ubiquitin carboxyl-terminal hydrolase 30 (Homo sapiens), Q70CQ3. purified USP30, Ub-rhodamine cleavage fluorescence. inhibition, % at 25 µM. 47,000 tested, 5.3% active
USP17 inh – inhibitors of human USP17 deubiquitinase; Ubiquitin carboxyl-terminal hydrolase 17-like protein 5 (Homo sapiens), A8MUK1; purified USP17, Ub-rhodamine cleavage fluorescence, 3 h; inhibition, % at 50 µM; 47,000 tested, 6.5% active
Target sequence (A8MUK1 whole entry, looked up): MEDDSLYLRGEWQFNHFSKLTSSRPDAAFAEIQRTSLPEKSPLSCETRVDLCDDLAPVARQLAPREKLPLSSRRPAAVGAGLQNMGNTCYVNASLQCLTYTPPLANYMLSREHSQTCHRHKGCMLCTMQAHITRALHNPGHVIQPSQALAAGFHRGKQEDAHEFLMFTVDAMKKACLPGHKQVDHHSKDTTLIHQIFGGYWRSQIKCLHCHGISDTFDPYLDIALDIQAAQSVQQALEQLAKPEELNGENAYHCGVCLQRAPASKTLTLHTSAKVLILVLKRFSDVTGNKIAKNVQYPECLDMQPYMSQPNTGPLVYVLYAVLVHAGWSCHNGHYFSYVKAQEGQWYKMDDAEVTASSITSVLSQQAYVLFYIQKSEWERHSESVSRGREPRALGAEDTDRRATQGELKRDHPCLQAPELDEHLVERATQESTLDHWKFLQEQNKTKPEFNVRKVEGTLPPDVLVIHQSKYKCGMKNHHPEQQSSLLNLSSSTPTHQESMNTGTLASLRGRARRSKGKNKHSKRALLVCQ
* = called active by the depositor; . = not tested or not shown. Rule as the data show it: active = inhibition above about 30%; inactive = the rest.

SMILES | USP30 inh | USP17 inh
Cc1cccc(NC(=O)Nc2cnn(-c3ncncc3N3CCOCC3)c2)c1 | -12 | -24
O=C(Nc1ccc(N2CCOCC2)cc1)c1cc(=O)[nH]c2ccccc12 | 9 | 60*
Cc1nn(C)c(C)c1CCN(C)S(=O)(=O)c1ccccc1 | 0 | -2
CCCCCCCCCCCC(O)CC(=O)N[C@@H](CC(C)C)C(=O)N[C@H](CCC(=O)O)C(=O)N[C@H]1C(=O)N[C@H]([C@@H](C)CC)C(=O)NC(CC(C)C)C(=O)N[C@H](CO)C(=O)N[C@@H](CC(C)C)C(=O)N[C@@H](CC(C)C)C(=O)N[C@H](CO)C(=O)N[C@@H](C(C)C)C(=O)O[C@@H]1C (stereo partly drawn) | -15 | 51*
COc1ccccc1Cc1nc(-c2cn(Cc3ccccc3)nn2)no1 | 23 | 14
O=S1(=O)CCC(S(=O)(=O)Nc2ccc(OCc3ccc(Cl)cc3)cc2)C1 (stereo not drawn) | 19 | 35*
Cc1ccc(C)c(CNC(=O)c2cnc(-c3ccccc3)nc2-c2ccncc2)c1 | -308 | -28
CS(=O)(=O)N(CC(=O)Nc1ccc(S(=O)(=O)N2CCCC2)cc1)c1ccc(Cl)cc1 | 0 | 0
COc1ccc2[nH]cc(CCNC(=O)Cc3ncc(C(F)(F)F)cc3Cl)c2c1 | -12 | -25
O=C(Cn1cnc2onc(-c3ccccc3F)c2c1=O)NCCCc1ccccc1 | 24 | 22
O=C(c1cc(C2CC2)[nH]n1)N1CCN(c2ccc(N3CCOCC3)nn2)CC1 | 16 | 4
O=C(Nc1ccc2c(c1)OCCO2)N1CCC2(CC1)Nc1ccccc1-n1cccc12 | 22 | 14
COc1ccc2[nH]c(C(=O)N(Cc3ccccn3)Cc3ccccn3)cc2c1 | -7 | 44*
O=C(CC1CCCC1)N1CCCC(c2nn(CCOc3ccccc3)c3nccnc23)C1 (stereo not drawn) | 23 | 15
CCn1c(-c2cc(NC(=O)c3cnccn3)n[nH]2)cc2cc(OC)ccc21 | 7 | 1
CC(=O)Nc1ccc(S(=O)(=O)NCc2ccc(C(=O)NCCN3CCCCCC3)cc2)cc1 | -123 | 35*
O=C(NC1(O)C(=O)c2ccccc2C1=O)c1cccc2c1-c1ccccc1C2=O | 45* | 91*
COc1ccc(NC(=O)CCc2c(C)c3c(C)nn(-c4ccccc4)c3n(C)c2=O)cc1OC | 3 | 16
CCCCN1CCn2c(nc3cc(NS(C)(=O)=O)ccc32)C1 | -2 | 3
COc1ccc(CN2C(=O)CCC2(C)C(=O)NC2CCCC2)cc1OC (stereo not drawn) | -1 | -7
Cc1ccccc1OCC1=NN2C(=N)/C(=C/c3cn(Cc4ccccc4)c4ccccc34)C(=O)N=C2S1 | -31 | 11
COCCN1C(=O)c2ccccc2C(C(=O)Nc2ccc(NC(C)=O)cc2)C12CCCCC2 (stereo not drawn) | . | 12
Cc1cc(C)nc(N2CCC(S(=O)(=O)c3ccc(-c4ccco4)cc3)CC2)n1 | -60 | 3
O=C(COC(=O)c1ccc2[nH]c3c(c2c1)CCCC3)Nc1ccc2c(c1)OCO2 | 42* | 66*
O=C(Nc1ccc2c(c1)OCCO2)c1cc(-c2ccccn2)nc2ccccc12 | -27 | 2
SMILES | USP30 inh | USP17 inh
Cc1nc(C(=O)Nc2cccc(Cl)c2Cl)nn1-c1cc(Cl)cc(Cl)c1 | 24 | 71*
O=C(Nc1ccc(F)cc1F)c1cnn2cc(Br)cnc12 | -7 | 12
CC(=O)N1CCc2cc(S(=O)(=O)NCC(=O)NCc3ccc(Cl)cc3)ccc21 | 11 | .
CCCCc1ccc(-c2cc(C(=O)NCCN3CCOCC3)c3cc(Br)ccc3n2)cc1 | 79* | 14
CCN(c1nc2nc(C)cc(C)n2n1)S(=O)(=O)c1ccc(C)cc1 | -19 | -8
COc1ccc(CNc2ncc(C(=O)NC3CCCC3)c(C)n2)cc1 | -60 | -18
O=C(COC(=O)C(Cc1ccccc1)NC(=O)c1ccccc1)NCc1ccc2c(c1)OCO2 (stereo not drawn) | 10 | 47*
Cc1nc(-c2cccc(NC(=O)c3ccc4c(c3)OCO4)c2)no1 | -231 | -48
CCc1ccccc1NC(=O)c1c(O)c2cnn(C)c2[nH]c1=O | -38 | 14
Cc1ccc(S(=O)(=O)N2CCn3nc(C(C)(C)C)cc3C2)cc1 | 13 | 6
N#Cc1ccccc1Cn1c(=O)n(Cc2ccco2)c(=O)c2ccccc21 | 33* | 54*
COc1cccc(Nc2nc3c(S(=O)(=O)c4ccccc4)nnn3c3ccccc23)c1 | . | 85*
O=C(Nc1cccc(-c2nc3cnccc3o2)c1)c1ccc(Br)o1 | 31* | 25
CC1=C(c2ccccc2)S(=O)(=O)N=C1N1CCCN(C(=O)c2ccc(F)cc2)CC1 | 8 | 10
O=S(=O)(c1ccccc1)c1nnn2c1nc(Nc1ccc(F)cc1)c1ccccc12 | 17 | 5
O=C(COC(=O)C(Cc1c[nH]c2ccccc12)NC(=O)c1ccccc1Cl)Nc1cc(F)ccc1F (stereo not drawn) | 16 | 32*
CCn1c(=O)c(-c2ccc(C(=O)NCc3ccc(OC)cc3OC)cc2)nc2cccnc21 | -2 | -6
Nc1ccc2oc(-c3cccc(-c4nc5cc(N)ccc5o4)n3)nc2c1 | 68* | 53*
CC(=O)N1CCN(C(=O)c2cn3ccnc(-c4ccc(C)cc4)c3n2)CC1 | 26 | 8
Cc1cc(C)c2c(-n3cccc3)nn(Cc3ccc(C(=O)NCC4CCCO4)cc3)c2n1 (stereo not drawn) | 6 | 0
CCCNC(=O)C1CCN(c2nc3ccc(-c4cncnc4)nc3s2)CC1 | -18 | -11
COc1ccc(CNC(=O)c2sc3nc(C)nc(N4CCCC4)c3c2C)cc1 | 0 | -16
O=C(N1CCC2(CC1)CC(Oc1ccccc1F)CO2)C1(Cc2ccccc2)CCOCC1 (stereo not drawn) | -9 | -4
COc1ccc(NS(=O)(=O)c2cc(-c3cnc(C4CC4)o3)ccc2C)cc1OC | -23 | -6
CC(C)Cn1cc(C(=O)O)c(S(=O)(=O)N2CCOCC2)n1 | 23 | 8
SMILES | USP30 inh | USP17 inh
COc1cccc(N2CCN(C(=O)C3CCN(c4nc(NC(C)=O)ns4)CC3)CC2)c1 | -3 | 69*
N#Cc1ccccc1NC(=O)c1cc2c(s1)-c1ccccc1S(=O)(=O)C2 | 83* | 72*
COc1c(O)cc(O)c(C(=O)O)c1C(O)C(C)=O (stereo not drawn) | -88 | -14
C=C(CCC=C(C)C)[C@H]1CC[C@]2(C)[C@@H]1CC[C@@H]1[C@@]3(C)CCC(=O)C(C)(C)[C@@H]3CC[C@]12C | 31* | 40*
COc1ccc(-c2cc(-c3ccccc3)nc(SCC(N)=O)c2C#N)cc1OC | -7 | 75*
COc1ccc2c(c1)CCc1c-2n[nH]c1C(=O)NCCN1CCOCC1 | 3 | 10
COc1cc(N2CC[C@@H]3[C@@H]2CCN3C(=O)c2ccoc2C)ncn1 | -6 | -19
O=C(NC1=NCCS1)c1cnn(Cc2ccccc2)c1 | 0 | 2
Cc1noc(-c2ccc(-n3cnc(C(=O)NC4CCCCCC4)c3)nc2)n1 | 25 | 22
CCc1ccc(CNCc2c(C(=O)O)n(CC)c3cc(OC)ccc23)cc1 | 7 | 1
CCS(=O)(=O)N1Cc2ccccc2C2(CCNCC2)C1 | 7 | -10
Cc1ccc(S(=O)(=O)N2CCN(C(=O)CN3c4ccccc4CC3C)CC2)cc1 (stereo not drawn) | -165 | -14
COc1ccc(CNC(=O)c2cccc(S(=O)(=O)Nc3ccc(F)cc3)c2)cc1 | 5 | 4
O=C(CCSc1nnnn1-c1ccccc1)Nc1cc(C(F)(F)F)ccc1Cl | 8 | 40*
O=C(NC1CCN(Cc2ccccc2)CC1)c1ccc(Cl)c(S(=O)(=O)Nc2ccc(Cl)cc2)c1 | -25 | -33
